Calls of active or inactive are those of the source. Unless noted, the rule behind the calls is not given here.

Consider five compounds from PubChem BioAssay.

A short description of assay [1]: compounds binding Alexa647 anti-His antibody – biochemical, small-molecule microarray, 635 nm fluorescence, artefact control for SMM control protein annotation, primary screen (AID 1128).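 Note: score merges feature fluorescence with signal-to-noise for each printed compound spot.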 The note with it: higher = more signal.
For assay [2], the system named is Human papillomavirus type 1a E7 protein (residues 1-88). The assay is described as follows: HPV1a E7 small-molecule binders, primary screen, biochemical, small-molecule microarray, residues 1-88, 635 nm (AID 1129). The note with it: small-molecule microarray binding, fluorescence 635 nm; higher = more signal.
Assay [3] concerns the target Focal adhesion kinase 1 (Homo sapiens) (UniProt Q05397). Description: PTK2 protein binding on printed compound slides – biochemical, small-molecule microarray, 635/667 nm fluorescence, BSA, DTT, primary screen (AID 1130).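 Note: composite of spot emission at 667 nm and signal to noise over triplicate slides.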 The note with it: 635 nm fluorescence, higher = more signal.
The subject of assay [4] is Fibrinogen (Alexa647-labelled). Description: Alexa647-fibrinogen binding to printed small molecules – biochemical, small-molecule microarray, 635/667 nm fluorescence, artefact control for SMM control-protein annotation, profiling panel (AID 1131).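 Note: z-score merges 667 nm fluorescence with per-spot signal-to-noise over triplicate slides.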 The note with it: fibrinogen-A647 binding fluorescence, higher = more signal.
The target in assay [5] is Follistatin (Homo sapiens) (UniProt P19883). The assay is described as follows: FST protein binding to printed compounds – biochemical, small-molecule microarray, 635/667 nm fluorescence, primary screen (AID 1132). The note with it: 635 nm fluorescence, higher = more signal.
Follistatin (Homo sapiens), sequence (P19883 whole entry, looked up): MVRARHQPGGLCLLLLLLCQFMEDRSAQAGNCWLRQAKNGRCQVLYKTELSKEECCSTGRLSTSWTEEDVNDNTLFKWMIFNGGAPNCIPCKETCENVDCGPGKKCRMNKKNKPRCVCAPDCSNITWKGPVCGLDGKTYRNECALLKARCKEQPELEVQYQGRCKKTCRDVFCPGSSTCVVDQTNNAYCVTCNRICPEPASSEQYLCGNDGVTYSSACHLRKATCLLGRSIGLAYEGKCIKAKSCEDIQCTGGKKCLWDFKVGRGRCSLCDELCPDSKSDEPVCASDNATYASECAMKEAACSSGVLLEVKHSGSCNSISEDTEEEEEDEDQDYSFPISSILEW
Assay [6] deals with Fibroblast growth factor 2 (Homo sapiens) (UniProt P09038). Description: basic fibroblast growth factor binding to printed compounds – biochemical, small-molecule microarray, 635/667 nm fluorescence, primary screen (AID 1133). The note with it: FGF2, fluorescence 635/667, higher = more signal.
Fibroblast growth factor 2 (Homo sapiens), sequence (P09038 whole entry, looked up): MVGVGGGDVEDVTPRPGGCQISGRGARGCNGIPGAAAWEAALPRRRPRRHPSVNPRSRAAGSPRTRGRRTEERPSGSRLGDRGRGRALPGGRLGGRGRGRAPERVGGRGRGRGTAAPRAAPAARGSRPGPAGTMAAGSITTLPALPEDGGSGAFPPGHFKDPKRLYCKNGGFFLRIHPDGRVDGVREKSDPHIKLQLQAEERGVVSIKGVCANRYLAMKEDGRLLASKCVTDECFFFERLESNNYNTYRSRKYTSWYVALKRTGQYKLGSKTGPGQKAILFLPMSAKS
Assay [7] is described as follows: JC-1 mitochondrial potential readout, lung cancer cells – cell-based, A549, JC-1 fluorescence, basal, 24 h, 100 nL, profiling panel (AID 1138).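 Note: A549 lung adenocarcinoma cells under basal conditions with no added stimulus; test concentration not given here.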 The note with it: higher = more signal.
Another assay relates to Lefty1. Description: Lefty1 protein binding to printed compounds – biochemical, small-molecule microarray, 635/667 nm fluorescence, primary screen (AID 1139). The note with it: fluorescence 635/667, higher = more signal.
The test system of assay [8] is wheat germ agglutinin (Triticum aestivum), Alexa647-labelled. Description: Alexa647-WGA lectin binding to printed small molecules – biochemical, small-molecule microarray, 635/667 nm fluorescence, artefact control for SMM control-protein annotation, profiling panel (AID 1140).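 Note: score merges 667 nm feature emission with signal to noise over triplicate slides.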 The note with it: WGA-A647 binding, 635 nm fluorescence, higher = more signal.
For assay [9], the target named is Luciferin 4-monooxygenase (Photinus pyralis) (UniProt P08659). Description: inhibition of purified Photinus pyralis luciferase – biochemical, luminescence, purified enzyme, 2006 set, primary screen (AID 1141).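 Note: cell-free assay with purified firefly luciferase at 100 ng per well in PBS; test concentration not given here.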 The note with it: purified firefly luciferase, SteadyGlo luminescence, 30 min; higher = more signal, called active from +8 up or from −8 down.
Luciferin 4-monooxygenase (Photinus pyralis), sequence (P08659 whole entry, looked up): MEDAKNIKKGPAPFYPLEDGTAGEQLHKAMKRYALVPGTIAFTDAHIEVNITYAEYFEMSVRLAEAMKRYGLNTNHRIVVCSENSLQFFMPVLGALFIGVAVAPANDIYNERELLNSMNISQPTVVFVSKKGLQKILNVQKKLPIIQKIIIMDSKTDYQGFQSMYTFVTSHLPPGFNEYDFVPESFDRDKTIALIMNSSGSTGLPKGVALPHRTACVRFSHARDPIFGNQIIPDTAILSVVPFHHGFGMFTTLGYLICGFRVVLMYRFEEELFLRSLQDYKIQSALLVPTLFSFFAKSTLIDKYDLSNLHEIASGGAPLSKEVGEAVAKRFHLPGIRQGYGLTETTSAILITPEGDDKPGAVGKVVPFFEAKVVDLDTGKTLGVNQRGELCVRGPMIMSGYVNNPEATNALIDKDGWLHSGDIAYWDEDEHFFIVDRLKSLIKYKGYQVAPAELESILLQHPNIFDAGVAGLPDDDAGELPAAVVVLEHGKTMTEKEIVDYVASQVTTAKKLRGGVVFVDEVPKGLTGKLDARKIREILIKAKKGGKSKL
In assay [10] the test system is Wnt5a (protein binding on small-molecule microarray). Description: small molecules binding Wnt5a protein – biophysical, small-molecule microarray, 635/667 nm fluorescence, primary screen (AID 1142).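 Note: fluorescence read at 667 nm with signal to noise per printed feature.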 The note with it: 635 nm fluorescence, higher = more signal.
Assay [11] in a line: ATP-based viability of Huh7 replicon cells – cell-based, CellTiter-Glo luminescence, basal, 48 h, cytotoxicity control for HCV replication inhibitor project, primary screen (AID 1143).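 Note: Huh7 hepatoma cells carrying a hepatitis C replication reporter with no stimulus; test concentration not given here.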 The note with it: higher = more signal, called active from +8 up or from −8 down. A general note: Replicon systems follow genome replication, usually without infectious particles.
The nature of assay [12]: Pseudomonas biofilm growth suppression – PAO1 strain, BacTiter-Glo luminescence, LB-PBS, primary screen (AID 1144). The note with it: P. aeruginosa PAO1 biofilm, 12 h, higher = more signal.
Assay [13] in a line: basal CRE-LacZ reporter activity in PC12 – cell-based, unstimulated, primary screen (AID 1145). The note with it: no forskolin, luminescence, 4.5 h, higher = more signal, called active from +8 up or from −8 down.
A short description of assay [14]: forskolin-driven CRE-LacZ activity in PC12 – cell-based, CRE-LacZ reporter, forskolin-stimulated, primary screen (AID 1146).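 Note: PC12 cells with 6xCRE LacZ reporter stimulated by forskolin 10 µM; beta-galactosidase reporter signal reflecting CREB driven transcription.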 The note with it: luminescence, 4.5 h, higher = more signal, called active from +8 up or from −8 down.
Assay [15] addresses Streptavidin (Streptomyces avidinii) (UniProt P22629). The assay is described as follows: compounds binding control protein streptavidin – biophysical, small-molecule microarray, 635/667 nm fluorescence, artefact control for SMM compound annotation, primary screen (AID 1147).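 Note: signal reflects streptavidin binding to arrayed compounds as a control protein.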 The note with it: higher = more signal.
Assay [16] in a line: probe aInhba binding on compound microarray – biochemical, small-molecule microarray, 635/667 nm fluorescence, primary screen (AID 1148).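 Note: score merges 667nm spot fluorescence with signal-to-noise for antibody binding to printed compounds.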 The note with it: higher = more signal.
Assay [17] addresses Torsin-1A (Homo sapiens) (UniProt O14656). The assay is described as follows: TOR1A wild-type binding on microarray – cell lysate, small-molecule microarray, lysate, 635/667 nm, primary screen (AID 1149). The note with it: COS7 hTOR1A-WT lysate, 635 nm fluorescence, higher = more signal.
Assay [18] shares this target. The assay is described as follows: torsin A mutant lysate binding on microarrays – cell lysate, small-molecule microarray, COS7 lysate, 635/667 nm fluorescence, primary screen (AID 1150).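 Note: score pools 667 nm emission and signal to noise measuring lysate protein binding.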 The note with it: COS7 hTOR1A mutant lysate, 635 nm fluorescence, higher = more signal.
Assay [19] deals with Sonic hedgehog protein (Shh). Description: Sonic hedgehog microarray binding compounds – biochemical, small-molecule microarray, 635/667 nm fluorescence, primary screen (AID 1151).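 Note: Shh protein binding to compounds spotted on small-molecule microarray slides; score combines spot fluorescence intensity with signal-to-noise across triplicate slides.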 The note with it: 635 nm fluorescence, higher = more signal.

Focal adhesion kinase 1 (Homo sapiens), sequence (Q05397 whole entry, looked up): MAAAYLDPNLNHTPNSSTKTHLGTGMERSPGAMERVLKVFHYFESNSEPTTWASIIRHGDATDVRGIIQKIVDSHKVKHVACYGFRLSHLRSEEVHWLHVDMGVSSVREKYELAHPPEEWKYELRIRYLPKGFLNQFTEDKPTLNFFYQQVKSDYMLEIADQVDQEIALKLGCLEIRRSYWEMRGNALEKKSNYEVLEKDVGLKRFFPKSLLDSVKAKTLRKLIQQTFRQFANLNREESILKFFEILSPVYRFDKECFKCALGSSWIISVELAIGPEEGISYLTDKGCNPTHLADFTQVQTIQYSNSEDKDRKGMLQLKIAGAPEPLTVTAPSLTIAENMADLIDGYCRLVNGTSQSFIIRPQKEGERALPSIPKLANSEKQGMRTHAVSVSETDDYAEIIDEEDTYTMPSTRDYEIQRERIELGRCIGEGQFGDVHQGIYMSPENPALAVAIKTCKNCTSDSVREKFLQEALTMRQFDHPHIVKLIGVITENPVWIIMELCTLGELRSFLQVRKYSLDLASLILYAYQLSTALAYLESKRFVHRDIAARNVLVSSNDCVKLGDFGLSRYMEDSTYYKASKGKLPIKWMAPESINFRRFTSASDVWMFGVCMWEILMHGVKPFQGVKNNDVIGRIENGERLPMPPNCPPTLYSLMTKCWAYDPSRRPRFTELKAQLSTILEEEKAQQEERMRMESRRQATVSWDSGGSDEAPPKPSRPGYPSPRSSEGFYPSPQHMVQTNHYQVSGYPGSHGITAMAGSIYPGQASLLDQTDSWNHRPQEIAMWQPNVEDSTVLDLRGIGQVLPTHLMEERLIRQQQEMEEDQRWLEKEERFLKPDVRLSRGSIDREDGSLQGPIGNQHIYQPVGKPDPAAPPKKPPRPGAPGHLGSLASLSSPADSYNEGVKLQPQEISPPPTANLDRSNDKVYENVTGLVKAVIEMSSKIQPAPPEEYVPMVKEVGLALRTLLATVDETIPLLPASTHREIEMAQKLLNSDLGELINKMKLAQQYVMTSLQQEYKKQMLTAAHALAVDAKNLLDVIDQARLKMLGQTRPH
Torsin-1A (Homo sapiens), sequence (O14656 whole entry, looked up): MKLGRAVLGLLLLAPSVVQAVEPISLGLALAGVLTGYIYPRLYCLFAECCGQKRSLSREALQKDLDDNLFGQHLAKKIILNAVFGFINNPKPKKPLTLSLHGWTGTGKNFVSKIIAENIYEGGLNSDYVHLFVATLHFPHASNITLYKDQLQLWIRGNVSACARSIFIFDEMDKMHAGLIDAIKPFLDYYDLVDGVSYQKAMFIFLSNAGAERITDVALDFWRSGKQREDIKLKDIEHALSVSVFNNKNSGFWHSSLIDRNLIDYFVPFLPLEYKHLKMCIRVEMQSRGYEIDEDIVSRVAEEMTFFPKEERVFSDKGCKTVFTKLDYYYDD
Streptavidin (Streptomyces avidinii), sequence (P22629 whole entry, looked up): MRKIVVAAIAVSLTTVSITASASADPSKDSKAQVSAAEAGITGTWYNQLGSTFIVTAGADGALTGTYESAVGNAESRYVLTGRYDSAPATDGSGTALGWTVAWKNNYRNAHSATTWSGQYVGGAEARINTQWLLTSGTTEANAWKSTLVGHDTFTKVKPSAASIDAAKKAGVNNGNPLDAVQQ

In the case of `CC(C)[Si](C#CCCCC#N)(O[C@H](c1ccccc1)c1cn([C@H](C)c2ccccc2)nn1)C(C)C`, the composite z-score was 0.67 in assay [1]; 0.893 in assay [2]; -0.0546 in [3]; 0.464 in assay [4]; 0.661 in assay [5]; 0.286 in assay [6]. In addition, the composite z-score in the assay on Lefty1 came to 0.739; in assay [8], 0.0425; in [10] it was 0.0952; in assay [15], 0.492; in assay [16] it was 0.0183; with Torsin-1A (Homo sapiens) [17], 0.0529. Further, the results for the composite z-score (in the assay with Torsin-1A (Homo sapiens) [18]; in assay [19]) were 0.28 and 1.09, respectively. For the same compound, the z-score was 2.34 in assay [7]; -0.863 (inactive) in [9]; -1.75 (inactive) in assay [11]; -0.0514 (inactive) in assay [12]; -0.23 (inactive) in assay [13]; 0.301 (inactive) in [14].

On to `COc1ccc([Si](C)(C)[C@@H]2[C@@H](CCO)O[C@]3(C(=O)N(Cc4ccccc4)c4ccc(N5C(=O)c6ccccc6Oc6ccccc65)cc43)[C@H]2C)cc1`, for which the composite z-score in assay [1] is 0.176; in assay [2], 0.106; in assay [3], 0.0875; in assay [4] it was -0.0507; in assay [5], 0.0192; in assay [6] it was -0.539. Further, the composite z-score in the assay on Lefty1 is 0.172; in assay [8] it was 0.204; in assay [10], -0.204; in assay [15], -0.059; in [16] it was -0.128; with Torsin-1A (Homo sapiens) [17], -0.642. The composite z-score was -0.32 in the assay with Torsin-1A (Homo sapiens) [18] and 0.459 in [19]. Moreover, the z-score was -0.0766 in assay [7]; 0.762 (inactive) in assay [9]; -5.7 (inactive) in assay [11]; -0.332 (inactive) in assay [12]; 1.07 (inactive) in [13]; 1.07 (inactive) in [14].

As to `CN(C)CCCNC(=O)[C@@]1(Cc2ccccc2I)c2ccccc2C(=O)N(Cc2ccccc2)[C@H]1c1ccc(CO)cc1`, the composite z-score was found to be 1.88 in assay [1]; 1.26 in [2]; 0.658 in [3]; 0.512 in assay [4]; 1.28 in assay [5]; 1.58 in [6]. Besides, the composite z-score in the assay on Lefty1 was 0.239; in assay [8], -0.0325; in [10] it was 0.652; in assay [15], -0.203; in assay [16], -0.471; with Torsin-1A (Homo sapiens) [17] it was 0.0857. Further, the composite z-score is 0.325 in the assay with Torsin-1A (Homo sapiens) [18] and 1.41 in assay [19]. The z-score in [7] was 0.893; in assay [9] it was 0.936 (inactive); in assay [11], -5.58 (inactive); in [12], 0.113 (inactive); in assay [13] it was 0.351 (inactive); in assay [14] it was 2.56 (inactive).

For `CC(=O)c1ccc(C(O)C2C=CC3C(=O)NC(=O)C3N2Nc2ccc(Cl)cc2Cl)cc1` (stereo not given), the composite z-score in [1] was 1.48; in assay [2], -0.106; in assay [3], -0.363; in assay [4], -0.131; in [5], 0.504; in assay [6], -0.115. The composite z-score in the assay with Lefty1 was -0.0596; in assay [8], 0.564; in [10], 0; in [15], 0.147; in [16], 0.0565; with Torsin-1A (Homo sapiens) [17], 0.027. The values for the composite z-score (with Torsin-1A (Homo sapiens) [18]; in [19]) were 0.0127 and -0.257, respectively. The z-score in assay [7] is -0.76; in [9] it was 0.284 (inactive); in assay [11], 0.102 (inactive); in assay [12], -0.806 (inactive); in assay [13], 0.626 (inactive); in assay [14], 0.412 (inactive).

Regarding `CC(C)C[C@H]1NC(=O)[C@@H](C)NC(=O)[C@@]23C(=O)N[C@@H](Cc4ccccc4)C2[C@H](C)[C@@]2(C)O[C@H]2C3/C=C/C/C=C\CNC1=O` (stereo not given in full), the composite z-score in assay [1] was 1.35; in assay [2], 0.633; in [3], 0.82; in assay [4] it was -0.212; in assay [5], 0.746; in assay [6], 0.238. Also, the composite z-score in the assay with Lefty1 is 0.754; in [8], 0.532; in [10], -0.134; in assay [15], -0.535; in assay [16] it was -0.218; in the assay with Torsin-1A (Homo sapiens) [17], -0.0221. In addition, the figures for the composite z-score (with Torsin-1A (Homo sapiens) [18]; in [19]) were -0.145 and 1.41, respectively. In addition, the z-score was -0.0228 in assay [7]; -0.327 (inactive) in [9]; -0.332 (inactive) in assay [11]; 0.541 (inactive) in assay [12]; 1.94 (inactive) in assay [13]; -0.435 (inactive) in assay [14].
